Experimental data taken from publication PMC5540273 (PLoS ONE, 2017).

Tests used:
Settings in all cases: concentration: 1 μM, replicates: in singlicate; n = 1
ACVR2A = test system: ACVR2A
ACVR2B = test system: ACVR2B
ACVRL1 = test system: ACVRL1
ADCK3 = test system: T1, ADCK3
T1 construct: gene CABC1

ADCK4 = test system: ADCK4
AKT1 = test system: AKT1
AKT2 = test system: AKT2
AKT3 = test system: AKT3
ALK = test system: ALK
AMPK-alpha1 = test system: T2, AMPK-alpha1
T2 construct: gene PRKAA1

AMPK-alpha2 = test system: T3, AMPK-alpha2
T3 construct: gene PRKAA2

ANKK1 = test system: ANKK1
ARK5 = test system: T4, ARK5
T4 construct: gene NUAK1

ASK1 = test system: T5, ASK1
T5 construct: gene MAP3K5

ASK2 = test system: T6, ASK2
T6 construct: gene MAP3K6

AURKA = test system: AURKA
AURKB = test system: AURKB
AURKC = test system: AURKC
AXL = test system: AXL
BIKE = test system: T7, BIKE
T7 construct: gene BMP2K
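Further: KINOMEscan kinase panel screen.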

Structure (SMILES)	%Inh (ACVR2A) [%]	%Inh (ACVR2B) [%]	%Inh (ACVRL1) [%]	%Inh (ADCK3) [%]	%Inh (ADCK4) [%]	%Inh (AKT1) [%]	%Inh (AKT2) [%]	%Inh (AKT3) [%]	%Inh (ALK) [%]	%Inh (AMPK-alpha1) [%]	%Inh (AMPK-alpha2) [%]	%Inh (ANKK1) [%]	%Inh (ARK5) [%]	%Inh (ASK1) [%]	%Inh (ASK2) [%]	%Inh (AURKA) [%]	%Inh (AURKB) [%]	%Inh (AURKC) [%]	%Inh (AXL) [%]	%Inh (BIKE) [%]
N#Cc1c(N2CCOCC2)sc(-c2ccn[nH]2)c1-c1ccc(Cl)cc1	0	0	0	12	0	0	0	0	0	9	0	0	0	0	0	44	4	0	0	0
O=c1cc(N2CCOCC2)nc2n(Cc3cccc(F)c3)ccn12 [GSK2297430]	6	0	14	9	0	0	9	0	8	5	21	0	7	0	6	0	0	32	14	26
CCCCCc1nc2c(N)ncnc2n1CCCCC [SKF-97255]	0	0	13	1	0	0	0	0	0	3	11	0	0	0	0	10	37	0	0	0
CN(C(=O)c1ccc(-c2cc(-c3c[nH]nc3-c3ccccn3)ccn2)cc1)C1CCOCC1 [GW810083]	0	2	0	1	24	0	0	0	17	0	0	0	15	44	0	0	0	7	48	20
CCc1ccnc(/C=C/c2n[nH]c3cc(Sc4ccccc4C(=O)NC)ccc23)c1	0	0	0	0	0	0	0	8	11	0	0	0	11	0	0	77	94.5	97.3	45	34
